Measured values published in PubChem BioAssay (Tox21).
Records with an inconclusive call do not appear. Calls of active or inactive are those of the source. Unless noted, calls come from the whole dose curve.

Key:
[1] = Nuclear factor erythroid 2-related factor 2/antioxidant responsive element (Nrf2/ARE) small molecule agonists: luciferase reporter gene qHTS assay in human keratinocytes (AID 1919969); note: nearly all actives have a fitted effect of over 35% in size
[2] = molecular target: Gonadotropin-releasing hormone receptor (Homo sapiens) (UniProt P30968); assay: Human gonadotropin-releasing hormone receptor (GnRHR) small molecule agonists, calcium flux assay in GnRHR-HEK293 cells (AID 1920063); note: nearly all actives have a fitted effect of over 35% in size
Sequence of Gonadotropin-releasing hormone receptor (Homo sapiens) (P30968 whole entry, looked up): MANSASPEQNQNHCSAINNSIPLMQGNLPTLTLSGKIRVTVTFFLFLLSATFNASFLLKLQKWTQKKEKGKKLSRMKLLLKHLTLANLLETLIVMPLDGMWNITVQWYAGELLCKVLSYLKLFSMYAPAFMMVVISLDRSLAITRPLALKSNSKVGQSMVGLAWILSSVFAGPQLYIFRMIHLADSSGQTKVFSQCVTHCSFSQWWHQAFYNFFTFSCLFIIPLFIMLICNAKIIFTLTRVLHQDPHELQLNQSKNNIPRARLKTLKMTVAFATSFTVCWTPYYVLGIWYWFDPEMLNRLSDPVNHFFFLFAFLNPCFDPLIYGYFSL
In short: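 Agonist mode: compounds at 15 concentrations, in triplicate, went onto calcium dye-loaded GnRHR-HEK293 cells. Intracellular calcium was then followed as 480/540 nm fluorescence at 1 s intervals over 3 min.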

[3] = molecular target: KiSS-1 receptor (Homo sapiens) (UniProt Q969F8); assay: Human kisspeptin (KISS1R) small molecule agonists, calcium flux assay in KISS1R-HEK293 cells (AID 1920064; active = well fitted activation curve with a large enough effect in the repeat runs)
Sequence of KiSS-1 receptor (Homo sapiens) (Q969F8 whole entry, looked up): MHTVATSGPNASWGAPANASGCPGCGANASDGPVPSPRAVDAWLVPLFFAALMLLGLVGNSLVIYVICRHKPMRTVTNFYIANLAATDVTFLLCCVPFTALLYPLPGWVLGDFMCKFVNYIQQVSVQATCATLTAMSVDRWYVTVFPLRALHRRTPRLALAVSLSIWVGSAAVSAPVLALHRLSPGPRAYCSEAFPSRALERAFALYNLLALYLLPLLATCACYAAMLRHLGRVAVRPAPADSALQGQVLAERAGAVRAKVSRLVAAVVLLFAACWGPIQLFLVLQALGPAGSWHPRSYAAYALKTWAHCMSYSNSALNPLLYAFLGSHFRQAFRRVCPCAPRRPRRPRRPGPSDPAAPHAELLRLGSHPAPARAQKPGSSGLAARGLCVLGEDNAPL
In short: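 Agonist mode: intracellular calcium rise tracked at 1 s intervals over 3 min (480/540 nm) immediately after compound addition to dye-loaded KISS1R-HEK293 stable cells. Each compound tested at 15 concentrations in triplicate.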

[4] = G protein-coupled receptor (GPCR) small molecule agonists, calcium flux assay: HEK293 wild type cell line counter screen (AID 1920065)
In short: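 Calcium flux counter screen: compound added in agonist mode at 15 concentrations in triplicate to dye-loaded parental HEK293 cells. Fluorescence (480/540) read kinetically for 3 min; ATP served as positive control.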

[5] = p53 small molecule agonists, cell-based qHTS assay with human liver microsomes (AID 1963577)
In short: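 Fluorescence of the beta-lactamase reporter in p53RE-bla cells, detected with LiveBLAzer substrate (2 h, room temperature, dark), served as the read-out after 16 h compound exposure at 37 C with human liver microsomes and NADPH, each 0.5 mg/mL final.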

[6] = p53 small molecule agonists, cell-based qHTS assay with rat liver microsomes (AID 1963578)
In short: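 Cells carrying a p53 response element–beta-lactamase reporter were plated and rested 5 h, then dosed with compound in DMSO plus rat liver microsomes and NADPH, each at 0.5 mg/mL final. After 16 h at 37 C, LiveBLAzer substrate was added for 2 h.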

[7] = p53 small molecule agonists, cell-based qHTS assay with human liver microsomes: qHTS cell viability counter screen (AID 1963579); note: nearly all actives have a fitted effect of over 45% in size
In short: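 Cytotoxicity counter screen: p53RE-bla, 4,000 cells/well; 5 h settle, 37 C/5% CO2; cpd + HLM 0.5 mg/mL + NADPH 0.5 mg/mL (final); 16 h, 37 C; CellTiter-Glo, 30 min RT, luminescence.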

[8] = p53 small molecule agonists, cell-based qHTS assay with rat liver microsomes: qHTS cell viability counter screen (AID 1963580); note: nearly all actives have a fitted effect of over 45% in size
In short: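 After the beta-lactamase ratio was read, CellTiter-Glo was added to the same wells and luminescence measured at 30 min; cells had been treated 16 h at 37 C with compounds, rat liver microsomes and NADPH (0.5 mg/mL final each).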

[9] = p53 small molecule agonists, cell-based qHTS assay: qHTS cell viability counter screen (AID 1963581); note: nearly all actives have a fitted effect of over 45% in size
In short: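 Counter screen read by CellTiter-Glo luminescence (ATP content, 30 min at room temperature), run in the same wells as the beta-lactamase reporter read. HCT-116 p53RE-bla cells saw compounds for 16 h at 37 C.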

[10] = p53 small molecule agonists, cell-based qHTS assay (AID 1963582; active = well fitted activation curve with a large enough effect in the signal ratio in the repeat runs, not every such curve was filed as active; the % refers to the signal ratio)
In short: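 Read-out is beta-lactamase FRET fluorescence after 2 h at room temperature with LiveBLAzer B/G substrate. p53 response element-bla cells were treated 16 h at 37 C with compounds in DMSO, added 5 h after seeding.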

[11] = molecular target: 5-hydroxytryptamine receptor 2A (Homo sapiens) (UniProt P28223); assay: 5-hydroxytryptamine receptor 2A (HTR2A) small molecule antagonists, cell-based qHTS assay (AID 1963586); note: nearly all actives have a fitted effect of over 45% in size
Sequence of 5-hydroxytryptamine receptor 2A (Homo sapiens) (P28223 whole entry, looked up): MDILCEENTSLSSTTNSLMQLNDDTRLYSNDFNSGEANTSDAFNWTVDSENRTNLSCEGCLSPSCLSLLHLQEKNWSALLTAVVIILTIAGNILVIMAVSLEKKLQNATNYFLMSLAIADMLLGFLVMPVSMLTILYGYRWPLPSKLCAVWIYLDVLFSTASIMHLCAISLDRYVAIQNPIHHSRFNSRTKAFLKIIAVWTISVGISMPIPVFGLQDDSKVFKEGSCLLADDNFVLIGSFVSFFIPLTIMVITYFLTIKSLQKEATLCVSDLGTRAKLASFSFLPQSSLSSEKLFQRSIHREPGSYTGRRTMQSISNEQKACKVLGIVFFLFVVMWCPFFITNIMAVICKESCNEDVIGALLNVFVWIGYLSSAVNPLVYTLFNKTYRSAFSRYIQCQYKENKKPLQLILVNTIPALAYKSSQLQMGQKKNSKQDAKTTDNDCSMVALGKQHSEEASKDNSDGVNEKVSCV
In short: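 CHO cells stably expressing human HTR2A were plated for 18 h at 37 C, then loaded with calcium dye for 1 h. Compounds were preincubated 5 min at room temperature before DOI (4 nM solution) was added. Kinetic fluorescence was read for 3 min.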

[12] = molecular target: 5-hydroxytryptamine receptor 2A (Homo sapiens) (UniProt P28223); assay: 5-hydroxytryptamine receptor 2A (HTR2A) small molecule agonists, cell-based qHTS assay (AID 1963587); note: nearly all actives have a fitted effect of over 30% in size
In short: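 CHO cells stably expressing human HTR2A, plated 18 h, loaded with calcium dye 1 h at 37 C. Agonist mode: compounds added and intracellular calcium fluorescence recorded kinetically for 2 min at 1 sec intervals.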

[13] = molecular target: Muscarinic acetylcholine receptor M1 (Homo sapiens) (UniProt P11229); assay: Cholinergic receptor muscarinic 1 (CHRM1) small molecule antagonists, cell-based qHTS assay (AID 1963588); note: nearly all actives have a fitted effect of over 40% in size
Sequence of Muscarinic acetylcholine receptor M1 (Homo sapiens) (P11229 whole entry, looked up): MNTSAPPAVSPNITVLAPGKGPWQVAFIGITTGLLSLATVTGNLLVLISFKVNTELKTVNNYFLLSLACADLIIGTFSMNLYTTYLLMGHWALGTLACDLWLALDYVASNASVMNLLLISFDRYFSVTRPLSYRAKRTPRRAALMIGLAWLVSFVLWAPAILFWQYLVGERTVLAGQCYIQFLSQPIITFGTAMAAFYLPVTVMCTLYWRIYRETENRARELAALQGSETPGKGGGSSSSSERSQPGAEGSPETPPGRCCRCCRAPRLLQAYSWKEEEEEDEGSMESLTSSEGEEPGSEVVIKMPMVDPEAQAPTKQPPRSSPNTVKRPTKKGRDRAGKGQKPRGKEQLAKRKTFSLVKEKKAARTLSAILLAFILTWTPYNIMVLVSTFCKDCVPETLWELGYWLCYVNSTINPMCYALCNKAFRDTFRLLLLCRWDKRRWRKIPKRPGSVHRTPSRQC
In short: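 Compounds were tested at 15 concentrations in three independent runs. Dye-loaded CHRM1-CHO cells were exposed 5 min at room temperature before stimulation by acetylcholine added at 50nM. Intracellular calcium was read kinetically on FDSS for 3 min.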

[14] = molecular target: Muscarinic acetylcholine receptor M1 (Homo sapiens) (UniProt P11229); assay: Cholinergic receptor muscarinic 1 (CHRM1) small molecule agonists, cell-based qHTS assay (AID 1963589); note: nearly all actives have a fitted effect of over 35% in size
In short: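 Agonist-mode calcium-flux screen: compounds at 15 concentrations, three independent runs, were pin-transferred onto dye-loaded human CHRM1-CHO cells. Fluorescence was then recorded kinetically every second over minutes.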

[15] = cAMP Responsive Elements (CRE) small molecule agonists, cell-based qHTS assay (AID 1963590)
In short: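 Agonist mode: compound added to CRE-bla HEK 293T cells (2,000/well, 18 h after plating) for 3 h at 37 C/5% CO2. Reporter activity detected via FRET beta-lactamase substrate, 2 h room-temperature loading.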

[16] = cAMP Responsive Elements (CRE) small molecule antagonists, cell-based qHTS assay (AID 1963591; active = well fitted inhibition curve with a large enough effect in the signal ratio in the repeat runs, not every such curve was filed as active; the % refers to the signal ratio)
In short: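 Antagonist mode: compounds are added alongside the adenylyl cyclase activator NKH477 (0.25 uM final) to CRE-bla HEK293T cells for 3 h. LiveBLAzer FRET substrate, 2 h at room temperature, reports bla expression.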

[17] = molecular target: Beta-2 adrenergic receptor (Homo sapiens) (UniProt P07550); assay: Adrenergic beta2 receptor (ADRB2) small molecule antagonists, cell-based qHTS assay (AID 1963592); note: series mostly up to about 92 µM; nearly all actives have a fitted effect of over 50% in size
Sequence of Beta-2 adrenergic receptor (Homo sapiens) (P07550 whole entry, looked up): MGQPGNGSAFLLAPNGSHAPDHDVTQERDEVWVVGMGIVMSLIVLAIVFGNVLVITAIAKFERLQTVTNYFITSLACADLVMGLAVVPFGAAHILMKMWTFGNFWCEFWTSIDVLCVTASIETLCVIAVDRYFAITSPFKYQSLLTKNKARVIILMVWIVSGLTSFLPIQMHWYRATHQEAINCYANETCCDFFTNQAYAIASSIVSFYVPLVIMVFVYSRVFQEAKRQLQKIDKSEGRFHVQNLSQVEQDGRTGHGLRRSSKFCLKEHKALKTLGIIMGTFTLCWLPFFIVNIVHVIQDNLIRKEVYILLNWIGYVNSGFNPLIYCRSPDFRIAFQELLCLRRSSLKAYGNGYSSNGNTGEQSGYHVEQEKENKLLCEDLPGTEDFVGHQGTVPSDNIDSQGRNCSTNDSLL
In short: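 Assay format: CHO-ADRB2 cells, 18-20hr seeding at 37C/5% CO2, then compound plus 1nM isoproterenol agonist mix for 0.5hr RT. Homogeneous time-resolved fluorescence cAMP detection after 1hr, expressed as 665/615 nm ratio.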

[18] = molecular target: Beta-2 adrenergic receptor (Homo sapiens) (UniProt P07550); assay: Adrenergic beta2 receptor (ADRB2) small molecule agonists, cell-based qHTS assay (AID 1963593);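 note: CHO cells stably overexpressing human ADRB2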
In short: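 CHO cells stably over-expressing ADRB2 were plated overnight at 37C, then dosed with compounds plus a stimulation mix containing 100uM IBMX and 25uM Ro-20-1724 for 0.5hr at room temperature. cAMP was measured by HTRF competition, 1hr.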

[19] = molecular target: D(2) dopamine receptor (Homo sapiens) (UniProt P14416); assay: Dopamine D2 receptor (DRD2) small molecule agonists, cell-based qHTS assay (AID 1963594); note: nearly all actives have a fitted effect of over 35% in size
Sequence of D(2) dopamine receptor (Homo sapiens) (P14416 whole entry, looked up): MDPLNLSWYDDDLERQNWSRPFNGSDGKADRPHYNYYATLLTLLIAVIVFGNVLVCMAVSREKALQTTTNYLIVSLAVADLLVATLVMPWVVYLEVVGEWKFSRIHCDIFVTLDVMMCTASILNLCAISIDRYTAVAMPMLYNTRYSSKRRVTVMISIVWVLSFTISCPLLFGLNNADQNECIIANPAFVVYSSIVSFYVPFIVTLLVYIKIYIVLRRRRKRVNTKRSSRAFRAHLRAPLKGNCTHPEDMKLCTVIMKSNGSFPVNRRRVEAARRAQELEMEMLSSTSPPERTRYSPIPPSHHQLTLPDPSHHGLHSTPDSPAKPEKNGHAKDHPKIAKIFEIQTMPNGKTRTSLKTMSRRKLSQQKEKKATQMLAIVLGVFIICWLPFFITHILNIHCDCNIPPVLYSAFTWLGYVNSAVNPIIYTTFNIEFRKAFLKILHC
In short: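 HEK293 cells stably expressing human DRD2, pre-treated with PDE inhibitor Ro20-1724 (0.1 mM final) and compound 10 min at room temperature, then stimulated with NKH477 (200nM […]) for 30 min. cAMP read by HTRF (665/620 nm).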

[20] = molecular target: D(2) dopamine receptor (Homo sapiens) (UniProt P14416); assay: Dopamine D2 receptor (DRD2) small molecule antagonists, cell-based qHTS assay (AID 1963595; active = well fitted inhibition curve with a large enough effect in the signal ratio in the repeat runs, with a control signal flat; the % refers to the signal ratio)
In short: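 HTRF cAMP read-out at 665 and 620 nm emission (340 nm excitation). Antagonist mode: compounds were tested against 12 nM quinpirole in DRD2-HEK293 cells, with 200 nM NKH477 raising cAMP and 0.1 mM Ro20-1724 blocking its breakdown.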
% is set by controls: 0 for no effect and ±100 for the full control effect.

CCCCCCCCCCCCCCCCBr
inactive: activity, positive = activation [1] -1.44% [at 19 µM] | activity change [2] 0.0207% [at 11.8 µM, active compounds read high] | activation [3] 1.03% [at 15.8 µM] | activation [4] -0.623% [at 11.8 µM] | activation [5] -0.838% [at 13.5 µM] | activation [6] -1.9% [at 13.6 µM] | activity change, negative = cytotoxicity [7] 0.899% [at 13.5 µM] | activity change, negative = cytotoxicity [8] 0.7% [at 13.5 µM] | activity change, negative = cytotoxicity [9] 4.33% [at 13.5 µM] | activation [10] 4.11% [at 13.5 µM] | activity, negative = inhibition [11] 4.99% [at 12.7 µM] | activation [12] -4.48% [at 15.9 µM] | activity, negative = inhibition [13] -1.85% [at 12.6 µM] | activation [14] -0.125% [at 15.8 µM] | activation [15] -0.367% [at 19 µM] | activity change, negative = inhibition [16] -0.0105% [at 18.9 µM] | activity change, negative = inhibition [17] -0.441% [at 19 µM] | activation [18] -6.98% [at 19 µM] | activation [19] -0.697% [at 19 µM] | activity change, negative = inhibition [20] -0.776% [at 18.9 µM]

CC(C)NC(=O)c1ccccc1N
inactive: Potency [1] | Potency [2] | Potency [3] | Potency [4] | Potency [5] | Potency [6] | Potency [7] | Potency [8] | Potency [9] | Potency [10] | Potency [11] | Potency [12] | Potency [13] | Potency [14] | Potency [15] | Potency [16] | Potency [17] | Potency [20]

CCCSSCCC
inactive: Potency [1] | Potency [2] | Potency [3] | Potency [4] | Potency [5] | Potency [6] | Potency [7] | Potency [8] | Potency [9] | Potency [10] | Potency [11] | Potency [12] | Potency [13] | Potency [16] | Potency [17] | Potency [18] | Potency [19] | Potency [20]

CC(=O)CC(C)(C)C1CCCCC1
inactive: Potency [1] | Potency [2] | Potency [3] | Potency [4] | Potency [5] | Potency [6] | Potency [7] | Potency [8] | Potency [9] | Potency [10] | Potency [11] | Potency [12] | Potency [13] | Potency [14] | Potency [16] | Potency [17] | Potency [18] | Potency [19] | Potency [20]

O=S(=O)(O)c1ccc2cc(O)c(S(=O)(=O)O)cc2c1
inactive: Potency [1] | Potency [2] | Potency [3] | Potency [4] | Potency [5] | Potency [6] | Potency [7] | Potency [8] | Potency [9] | Potency [10] | Potency [11] | Potency [12] | Potency [13] | Potency [14] | Potency [15] | Potency [16] | Potency [17] | Potency [18] | Potency [19] | Potency [20]

COCC(O)CO (centres undefined)
inactive: Potency [1] | Potency [2] | Potency [3] | Potency [4] | Potency [5] | Potency [6] | Potency [7] | Potency [8] | Potency [9] | Potency [10] | Potency [11] | Potency [12] | Potency [13] | Potency [14] | Potency [15] | Potency [16] | Potency [17] | Potency [19] | Potency [20]

CC1CCC(C(C)(C)O)CC1 (centres undefined)
inactive: Potency [1] | Potency [2] | Potency [3] | Potency [4] | Potency [5] | Potency [6] | Potency [7] | Potency [8] | Potency [9] | Potency [10] | Potency [11] | Potency [12] | Potency [13] | Potency [14] | Potency [15] | Potency [16] | Potency [17] | Potency [18] | Potency [19] | Potency [20]
